This is part of a sample that, as a whole, favours compounds with a hit. Of some 79,000 tested, about 15% had one in any assay. Active and inactive are the calls of the source. Rule as the data show it: active = growth inhibition above about 70%; inactive = the rest.
Tests used:
[1] = NCI Yeast Anticancer Drug Screen. Data for the rad50 strain (AID 155);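 also: 0% = growth of vehicle-only cultures of the same strain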; details: S. cerevisiae rad50 strain growth inhibition; at 50.0 µM; hits give high values
Outline: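 A DNA repair-deficient yeast mutant serves as the test organism; compound-induced growth inhibition is calculated against vehicle-treated cells.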

[2] = NCI Yeast Anticancer Drug Screen. Data for the mec2-1 strain (AID 157); details: S. cerevisiae mec2-1 strain, at 50.0 µM, hits give high values
Outline: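 Strain: mec2-1 (DNA repair/cell cycle alteration). Compound exposure, then growth measured; inhibition expressed relative to vehicle.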

[3] = NCI Yeast Anticancer Drug Screen. Data for the sgs1 mgt1 strain (AID 161);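 also: 0% = growth of cultures given vehicle only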; details: S. cerevisiae sgs1 mgt1 strain, at 50.0 µM, hits give high values
Outline: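 Genetically altered yeast, compound exposure, growth inhibition relative to vehicle.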

[4] = NCI Yeast Anticancer Drug Screen. Data for the cln2 rad14 strain (AID 165);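 also: 0% = growth equal to vehicle treated cultures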; details: S. cerevisiae cln2 rad14 strain, at 50.0 µM, hits give high values
Outline: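 Compounds are applied to the cln2 rad14 yeast strain, and growth is then compared with that of vehicle-treated cultures to give inhibition.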

[5] = NCI Yeast Anticancer Drug Screen. Data for the bub3 strain (AID 167); details: S. cerevisiae bub3 mutant strain, at 50.0 µM, hits give high values
Outline: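 Inhibition values come from growth of compound-treated mutant yeast normalised to vehicle-treated controls.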

[6] = NCI Yeast Anticancer Drug Screen. Data for the mlh1 rad18 strain (AID 175); details: S. cerevisiae mlh1 rad18 strain growth inhibition; at 50.0 µM; hits give high values
Outline: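 Read-out is yeast growth inhibition, calculated against vehicle-only controls. The compound was applied to a strain engineered with DNA damage repair alterations.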

Measured: growth inhibition

NC(=O)NC1CC1c1ccccc1 (configuration not stated)
inactive: [1] -6.6% | [2] 4.1% | [3] -2.7% | [4] 22.1% | [5] -10.3% | [6] -1.45%

O=C(O)c1cc2c(c(C(=O)O)c1O)CCCC2
inactive: [1] 11.3% | [2] -19.6% | [3] 9.95% | [4] -23.2% | [5] -6.35% | [6] -4.85%

CCOC1CCCC(OCC)O1 (configuration not stated)
inactive: [1] -44.4% | [2] -48.5% | [3] -19.9% | [4] 12% | [5] -37.6% | [6] -27.9%

COC(=O)C1(C)CCCC2(C)C3CC4OC4(C(C)C)CC3(O)CCC12 (configuration not stated)
inactive: [1] -4.5% | [2] 6.85% | [3] 4% | [4] -8.4% | [5] -12.1% | [6] 42.1%

CCCCc1c(OC)cc(O)c2c1C(=O)c1[nH]c(C(=O)O)c(O)c(=O)c1C2=O
inactive: [1] -16.6% | [2] -19.3% | [3] -13.9% | [4] -11.7% | [5] -10.9% | [6] -5.75%

COC(c1ccc(C(C)(C)C)cc1)(c1ccc(C(C)(C)C)cc1)c1cc(C(O)(c2cc(C(OC)(c3ccc(C(C)(C)C)cc3)c3ccc(C(C)(C)C)cc3)c(C)cc2C)c2cc(C(OC)(c3ccc(C(C)(C)C)cc3)c3ccc(C(C)(C)C)cc3)c(C)cc2C)c(C)cc1C
inactive: [1] -26.8% | [2] -12.7% | [3] -12.8% | [4] 13.8% | [5] -17.8% | [6] -9.05%

CON1C(=O)c2ccccc2C1=O
inactive: [1] 1.15% | [2] 4% | [3] -7.85% | [4] -4.6% | [5] -22.4% | [6] -9.3%

COC(=O)c1ccc(OC(=O)Nc2ccc(C)cc2)cc1
inactive: [1] -7.15% | [2] -9.6% | [3] -8.45% | [4] -9.4% | [5] 13.6% | [6] -6.6%

COC(=O)[C@H]1C=C[C@@H](C)n2c(=O)c3ccccc3c(=O)n21
inactive: [1] -9% | [2] 15.4% | [3] -1.4% | [4] -9.75% | [5] -19.1% | [6] -6.8%

O=C(CCCCCCCCC(=O)NCC1(c2ccccc2)CCNCC1)NCC1(c2ccccc2)CCNCC1
inactive: [1] -27.5% | [2] -23.6% | [3] -15.2% | [4] -3.25% | [5] -23.9% | [6] -11.2%

COC(=O)c1cc(C(=O)c2ccccc2)cc2c1c(=O)[nH]c1ccccc12
inactive: [1] -0.95% | [2] -7.5% | [3] -16.4% | [4] -5.7% | [5] -23.9% | [6] 6.75%

O=C1OC(=O)C(Cl)=C1Cl
inactive: [1] 16.6% | [2] -10.5% | [3] 28.8% | [4] 10.7% | [5] 9.4% | [6] 22.3%

CCOC(=O)N/N=C(\C)c1ccc(OC)cc1
inactive: [1] 17.8% | [2] 21.9% | [3] 20.1% | [4] 11.3% | [5] 34.9% | [6] 19.1%

Cc1nc(C#N)c(=N)n(CCCO)c1-c1ccccc1
inactive: [1] 7.2% | [2] -8.45% | [3] 10.3% | [4] -28.5% | [5] 16.4% | [6] 5.15%

CC(=O)c1ccc([C@H](O)[C@H](CO)NC(=O)C(Cl)Cl)cc1
inactive: [1] -1.1% | [2] 0.45% | [3] 6.95% | [4] -57.4% | [5] -21.6% | [6] -16.2%

CCCCn1c(=O)c2c(ncn2C)n(C)c1=O
inactive: [1] 16.8% | [2] 16.6% | [3] 9.75% | [4] -9.25% | [5] -2.45% | [6] 6.2%

CC(C)[C@@H]1CC[C@@H](C)C[C@H]1OC(=O)c1c2n(c3ccccc13)C[C@H]1OC(C)(C)O[C@@H]21
inactive: [1] 5.15% | [2] -6.65% | [3] 7.4% | [4] 22.9% | [5] 15.2% | [6] -46.2%

CCO[C@H]1c2cc3c(cc2[C@@H](c2cc(OC)c(OC)c(OC)c2)[C@H]2C(=O)OC[C@@H]21)OCO3
inactive: [1] 11.4% | [2] 6.25% | [3] 26.9% | [4] 28.7% | [5] 12.7% | [6] 24.9%

N#CC(C#N)=CN1CCCC1
inactive: [1] -19.6% | [2] 9.4% | [3] -6.45% | [4] -12.3% | [5] -5.95% | [6] -1.7%

CCOC(=O)c1c(O)nc2sc3ccccc3n2c1=O
inactive: [1] 19% | [2] 12.7% | [3] 6.7% | [4] -1.75% | [5] 13.6% | [6] 41.4%

OCC1OC(Oc2ccccc2)C(O)C(O)C1O (configuration not stated)
inactive: [1] 8.15% | [2] 30.6% | [3] 21.8% | [4] -1% | [5] 33% | [6] 24.1%

COc1c(NC(=O)CC(C)=O)cccc1NC(=O)CC(C)=O
inactive: [1] -1.2% | [2] 14.4% | [3] -2.05% | [4] 7.95% | [5] -8.25% | [6] -11.3%

CCCCCCC1NN(C(C)=O)C(CCCCCC)NN1C(C)=O (configuration not stated)
inactive: [1] 10.5% | [2] -4.1% | [3] 7.65% | [4] 49.1% | [5] 7.1% | [6] -3.75%

CC(C)Oc1ccc(C(=O)OCCC(C)N2CCCC2)cc1 (configuration not stated)
inactive: [1] 40.9% | [2] 36.7% | [3] 53.2% | [4] 31.5% | [5] 46.4% | [6] 27.9%

CC(O)C(C)NC(C)C(C)O (configuration not stated)
inactive: [1] 0.4% | [2] -0.35% | [3] -30.8% | [4] 15.3% | [5] 12.1% | [6] -2.85%

Cc1cc(C)c(C(=O)/C=C(\N)C(=O)c2c(C)cc(C)cc2C)c(C)c1
inactive: [1] -7.05% | [2] 0% | [3] 2.75% | [4] 14.7% | [5] 27.1% | [6] 4.75%

CC1=CC[C@H]2C(C)=CC[C@@H](C(C)C)[C@@H]2C1
inactive: [1] 10.4% | [2] 6.05% | [3] 24.2% | [4] 21.6% | [5] 13.1% | [6] 17.4%

CC(=O)c1c2c(cc3c1CCC3)CCC2
inactive: [1] -15.4% | [2] -47.2% | [3] -20.1% | [4] -26% | [5] -21.7% | [6] -0.8%

Nc1nc(N)c(N=Nc2ccc(Cl)cc2)c(=O)[nH]1
inactive: [1] 19.9% | [2] -20.6% | [3] -26.1% | [4] 23.1% | [5] 5.35% | [6] 13.7%

Cc1ccc(-c2cc(-c3ccco3)nc(N)n2)o1
inactive: [1] -23.9% | [2] -9.1% | [3] 10.6% | [4] 4.3% | [5] 5.45% | [6] 1.75%

CC(=O)C(C)(O)C(OP(=O)(O)O)c1ccccc1 (configuration not stated)
inactive: [1] 0.65% | [2] -10.5% | [3] 4.6% | [4] -37.4% | [5] -11.1% | [6] 3.55%

O=C1C2C3C=C4c5ccccc5N(c5ccccc5)C4(C2C(=O)N1c1ccc([N+](=O)[O-])cc1)[C@H]1C(=O)N(c2ccc([N+](=O)[O-])cc2)C(=O)[C@@H]31 (some centres not stated)
inactive: [1] 14.7% | [2] 22.1% | [3] 21.9% | [4] 13.2% | [5] 28% | [6] 19.1%

CCOC(=O)N1CCc2cc(OC)c(OC)c3c2c1cc1cc(OC)c(OC)cc13
inactive: [1] -9.2% | [2] 18.9% | [3] -4.55% | [4] -35.5% | [5] 16.1% | [6] 16.4%

O=C(O)CN1C(=O)C2C3c4ccccc4C(c4ccccc43)C2C1=O (configuration not stated)
inactive: [1] -5.65% | [2] -4.7% | [3] 1.25% | [4] -26.6% | [5] -19.6% | [6] 0%

Cn1nc2c(c1-c1cccnc1)CCCc1ccccc1-2
inactive: [1] 10.1% | [2] 24.6% | [3] 13.7% | [4] -15.4% | [5] 69.3% | [6] 28.9%

Cc1cccc2c1C1C(CC2=O)C(=O)c2ccccc2C1C (configuration not stated)
inactive: [1] 7% | [2] -17.8% | [3] 3.5% | [4] 8.9% | [5] 11.6% | [6] 11.5%

O=C(N/N=C/c1ccc(O)cc1)C1CCCO1 (configuration not stated)
inactive: [1] 2.9% | [2] 26.5% | [3] -1.35% | [4] -64.2% | [5] 2.95% | [6] -9.45%
